# Assay results taken from the supplement of paper PMC12632987.
# Whole data set: some 4,500 sequences, median “median log2 fold change of GCK-ALFA target abundance (FLAG IP / Myc IP barcode read proportion)” near 0.078, cut for the lowest 2% near -0.6. The sample as a whole holds a higher share of the lowest values than the screen did.
# B1: GBRAP_35_5618 (protein)
# chain: MSDEELTDMLVDLIEDATAAVPDVSVETLAAIAASLSRAVRSLAEELAGNAENLRRLADAVEALRDAIERHHGDDPLAQETIAALTATAEEIRARAAASE
# B2: GBRAP_160_4664 (protein)
# chain: SEEIEKLLEEIRELLLETLDWTKDLDPASREALLRAAVGDVLQLLFENPLVTDEVEDYAEEVLEEMREYVLANPDLTDEEREALVDEVVDKIREKILEES
# B3: GBRAP_11_2937 (protein)
# chain: EKEKLKKAQELAKEAQELLKKIQKAGKLDEELLKKAQELLKKAAELAKELGLEEEQKDLELAQELLEEVQKAGKLDETKVAAAQALVFDVAHELEEKLEE
# B4: GBRAP_52_6133 (protein)
# chain: MREELREKVLELLELVKAGKLEEAKKRLLKIAKELSDEELREFAREFAEVVRELPPEDLDAAAELLELAEEALEEAGRPEELISLLIGEGARALYEVEQR
# B5: GBRAP_11_2673 (protein)
# chain: MKEKLLEAAELAEKAAKLVEELIKEGVDNEELLKELKKLLEELKKLAKEYLSKALQKDVEVAEELFKELLEDEENRLEYAEQLLAALRVLEGNLLLEADE
# B6: GBRAP_52_6314 (protein)
# chain: MSERMEELARRLLELMLAGDEEGARALIRELVKTLSEEELLLLAEELARLAKTLDAEGLDALARLLELIEDEMEEEGVDERIIAEIRGIIITAIYEAEQR
# B7: GBRAP_53_6413 (protein)
# chain: AEAEIAALRAEVKATARAAAAADEATLAALVAEIGALLAALKAAGMPDEELTALAEEVARTLRAAGAPDSALVALAGHLAALGLEEATAAVAEEAVEELE
# B8: GBRAP_35_5548 (protein)
# chain: DSDEETAEMLVDTIEDIVEALPDVSEEDRVALAEAALRLARDLVELQPKNKELIKRAIEALERIKEIIEESDLPEEVRERLVREIEELIEELKKILEENE
# B9: GBRAP_35_5549 (protein)
# chain: DSDREIAEMLVDTIEDIVEALPDVSEEDKIALAKAAIRLARDLVELKPKDEELIKRAIEALERIKEILEESDLPEEDKEELIEEIEELIEELKKLLEENK
# B10: GBRAP_122_2955 (protein)
# chain: SKEEEVERLVEETVEAAKKGDFAATILEALKEAAERFDAESLIRLAERLAERARELGKEAEAALAFATAAQWLLEERPELAEAADRLLELADELLDLLEE
# B11: GBRAP_166_4966 (protein)
# chain: MEEEIKEEFKKYLEELKEKMKKANEEEKLELLAEAAEKLREAKEAGVSRETLRELIRYLIELAKEVGLTDSQVYGALSILADLDEEEIDILEEEIAEVRA
# B12: GBRAP_166_4889 (protein)
# chain: STEEAIREIERLAEEAIANIAALTPEELLAVFIEMVEIVERAGATPELRAALAEAAARIVAAAVAAGRDWDEVESLALAAVGDDEELLDAVEATLAALRA
# B13: GBRAP_74_6553 (protein)
# chain: SAALKKEIDAAAKAGDADKLIKLARKAVKEGDIDVAVHALGQLAKLAVKKAKAGDYDELDKLIDAIVEILEKVPDEALTDETWKAIAAAIKAAIEAEKAR
# B14: GBRAP_160_4776 (protein)
# chain: SEKEEKLKKKIKEAKEEILESIDTLSPEETLTVAIGETGDIIMEAEELEFDNEELLDSIDEIMDELIEELEKNKNASPEEKKKIVEEKFEKLLKELEKLT
# B15: GBRAP_160_4428 (protein)
# chain: SEKLKKAKEKIEEIIEETVEMMKGQSAEERQVLVRVARGEIILELEELGLLTDEVDEVIDEEFDEIVEYIAENPDISDEELRELLEEAREKILKELEKVS
# B16: GBRAP_14_3860 (protein)
# chain: VEALVKAVERTAESTKELIAEIAPEHAEEIKAKVEELAKEIIEKIKKENLNIEEVEELVDEAAEKLGAYMREKGYLSDTEIAAFKAHLLSEFLLELEEIE
# B17: GBRAP_160_4725 (protein)
# chain: EEEIKEFVEEFREEFLETLELTKDESKENAKALFRGTAGEILQDAFENPFLTDEQEDVVAEILDELVEELEKNFDASLEEKKEIVEEKMEELLEKLLELS
# B18: GBRAP_128_3486 (protein)
# chain: STEEVVAKTKELMEKIKNSSLEEVEEIARELVELLGQADPESREAATEVILEKLKELSAEKLEILADVLRERQPELDPFGAEQAAEIQVEALNEAEEKEE
# B19: GBRAP_52_6313 (protein)
# chain: MREEMRAQAEELLALMLAGDRDGARALAEELVATLSEEELLLLAEELAKLSETLNAEELDKAMELLEILEDVMEEAGVDERVIAEIRGIVITAIYKAEQK
# B20: GBRAP_52_6312 (protein)
# chain: MHERMRELAEELLELMLAGDREGARALAREIVATLSEEELLLLAEELAELAEELDEEELEKAAELLFILEDEMEAAGVDERVIAEMLGIIITAIYKAEQK
# Biological target: GABARAP, O95166
# Assay: median log2 fold change of GCK-ALFA target abundance (FLAG IP / Myc IP barcode read proportion) (log2 ratio); each designed protein is fused to an ALFA-tag nanobody in HEK293 cells to bring the named protein to FLAG-tagged glucokinase (GCK); Myc marks an untargeted standard; higher = target protein stabilised (more abundant)
# Conditions: target protein: 3xFLAG-MCP-GCK-ALFA reporter; HEK293 landing pad (RPLP)
# In short: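 Binders fused to an ALFA nanobody were recombined as a library into HEK293 landing-pad cells, which were induced with 2 μg mL^−1 doxycycline and then transfected to express a FLAG-tagged target and a Myc-tagged standard. After 48 h, circular RNA barcodes recovered by anti-FLAG and anti-Myc immunoprecipitation of lysates were reverse transcribed, amplified and sequenced. Each binder's target abundance is the median log2 ratio of FLAG to Myc barcode read proportions, from barcodes present at ≥10^−7 in both replicates, binders carrying ≥3 barcodes per replicate, a 10^−6 pseudocount and pooled replicates.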
# GABARAP, O95166, sequence (O95166 whole entry, the tested form may be a part): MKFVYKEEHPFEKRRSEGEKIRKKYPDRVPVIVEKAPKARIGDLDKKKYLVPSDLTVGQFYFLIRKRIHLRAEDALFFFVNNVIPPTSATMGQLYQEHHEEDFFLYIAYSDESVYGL
row,Binder,median log2 fold change
1,B1,-1.48
2,B2,-0.406
3,B3,0.139
4,B4,0.086
5,B5,0.0764
6,B6,-0.236
7,B7,0.295
8,B8,-0.485
9,B9,-0.761
10,B10,-0.119
11,B11,-0.12
12,B12,0.108
13,B13,-0.699
14,B14,0.018
15,B15,0.0554
16,B16,0.302
17,B17,0.0697
18,B18,0.224
19,B19,-0.0291
20,B20,-0.795
